Key:
Assay in all cases: log2 ratio of Biotin-Ahx-Ub-VS probe labelling (fragment/DMSO); higher = less target engagement (more negative = stronger competition), active = hit call of the paper (q ≤ 0.05, log2 ratio ≤ -1)
Settings in all cases: compound concentration: 200 uM; treatment time: 3 h
USP9X = USP9X (UniProt Q93008)
Outline: (§1)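 Using Biotin-Ahx-Ub-VS at 0.5 µM final for 1 h, DUBs were labelled in HEK293T lysate (495 µg per sample) that had first been treated in triplicate with fragment at 200 µM or vehicle for 3 h. NeutrAvidin enrichment, LysC and trypsin digestion and diaPASEF LC-MS/MS followed. Spectronaut label-free quantities were global-median-normalised. Values are average log2 fragment/vehicle ratios by unpaired t-test, using proteins with ≥2 unique peptides.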

UniProt O00487 = molecular target: UniProt O00487
Sequence of UniProt O00487 (O00487 whole entry): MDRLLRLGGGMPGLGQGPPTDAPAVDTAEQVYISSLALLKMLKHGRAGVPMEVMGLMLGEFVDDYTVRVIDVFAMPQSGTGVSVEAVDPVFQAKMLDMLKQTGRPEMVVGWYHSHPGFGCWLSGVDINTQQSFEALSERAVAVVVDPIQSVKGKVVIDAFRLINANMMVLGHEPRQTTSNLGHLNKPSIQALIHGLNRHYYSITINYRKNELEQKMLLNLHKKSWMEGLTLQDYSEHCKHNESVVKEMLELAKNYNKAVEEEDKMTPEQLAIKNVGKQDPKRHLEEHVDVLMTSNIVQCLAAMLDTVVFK
Outline: as §1

UniProt O00507 = molecular target: UniProt O00507
Outline: as §1

UniProt P51784 = molecular target: UniProt P51784
Sequence of UniProt P51784 (P51784 whole entry): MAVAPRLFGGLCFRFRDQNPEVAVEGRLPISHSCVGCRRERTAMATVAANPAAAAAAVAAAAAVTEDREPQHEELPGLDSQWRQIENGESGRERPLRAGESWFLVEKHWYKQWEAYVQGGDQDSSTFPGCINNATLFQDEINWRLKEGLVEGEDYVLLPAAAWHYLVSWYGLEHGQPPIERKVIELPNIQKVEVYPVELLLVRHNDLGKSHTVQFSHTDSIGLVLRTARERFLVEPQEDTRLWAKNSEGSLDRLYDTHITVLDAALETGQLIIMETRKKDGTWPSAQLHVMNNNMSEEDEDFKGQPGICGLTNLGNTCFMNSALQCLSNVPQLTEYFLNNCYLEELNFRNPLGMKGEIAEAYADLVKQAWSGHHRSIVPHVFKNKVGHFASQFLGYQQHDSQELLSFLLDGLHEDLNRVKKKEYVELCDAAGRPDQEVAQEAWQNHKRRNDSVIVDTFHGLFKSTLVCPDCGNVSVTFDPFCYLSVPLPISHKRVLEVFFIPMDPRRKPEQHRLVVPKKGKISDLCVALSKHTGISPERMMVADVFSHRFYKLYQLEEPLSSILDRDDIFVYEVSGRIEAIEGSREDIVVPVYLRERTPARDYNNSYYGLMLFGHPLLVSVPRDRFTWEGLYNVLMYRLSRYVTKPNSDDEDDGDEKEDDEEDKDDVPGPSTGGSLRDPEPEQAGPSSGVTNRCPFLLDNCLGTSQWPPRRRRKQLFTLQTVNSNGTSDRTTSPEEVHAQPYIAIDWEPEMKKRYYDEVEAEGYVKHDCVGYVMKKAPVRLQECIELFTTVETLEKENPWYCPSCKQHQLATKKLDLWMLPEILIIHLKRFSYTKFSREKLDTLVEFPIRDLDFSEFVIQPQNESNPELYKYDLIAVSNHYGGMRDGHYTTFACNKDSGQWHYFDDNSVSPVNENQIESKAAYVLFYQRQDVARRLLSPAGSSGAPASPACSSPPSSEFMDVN
Outline: as §1

UniProt Q5T2D3 = molecular target: T1, UniProt Q5T2D3
T1 sequence (whole entry): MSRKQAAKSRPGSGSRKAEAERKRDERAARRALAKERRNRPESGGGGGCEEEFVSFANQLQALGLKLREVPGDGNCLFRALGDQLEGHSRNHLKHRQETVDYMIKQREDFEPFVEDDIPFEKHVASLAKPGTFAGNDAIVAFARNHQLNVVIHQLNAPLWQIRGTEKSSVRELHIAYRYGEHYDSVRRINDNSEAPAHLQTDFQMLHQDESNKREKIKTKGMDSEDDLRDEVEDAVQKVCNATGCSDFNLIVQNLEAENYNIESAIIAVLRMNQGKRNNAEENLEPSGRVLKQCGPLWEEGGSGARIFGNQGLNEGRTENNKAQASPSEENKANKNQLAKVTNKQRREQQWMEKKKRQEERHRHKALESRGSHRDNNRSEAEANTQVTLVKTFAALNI
Outline: as §1

UniProt Q8TE49 = molecular target: T2, UniProt Q8TE49
T2 sequence (whole entry): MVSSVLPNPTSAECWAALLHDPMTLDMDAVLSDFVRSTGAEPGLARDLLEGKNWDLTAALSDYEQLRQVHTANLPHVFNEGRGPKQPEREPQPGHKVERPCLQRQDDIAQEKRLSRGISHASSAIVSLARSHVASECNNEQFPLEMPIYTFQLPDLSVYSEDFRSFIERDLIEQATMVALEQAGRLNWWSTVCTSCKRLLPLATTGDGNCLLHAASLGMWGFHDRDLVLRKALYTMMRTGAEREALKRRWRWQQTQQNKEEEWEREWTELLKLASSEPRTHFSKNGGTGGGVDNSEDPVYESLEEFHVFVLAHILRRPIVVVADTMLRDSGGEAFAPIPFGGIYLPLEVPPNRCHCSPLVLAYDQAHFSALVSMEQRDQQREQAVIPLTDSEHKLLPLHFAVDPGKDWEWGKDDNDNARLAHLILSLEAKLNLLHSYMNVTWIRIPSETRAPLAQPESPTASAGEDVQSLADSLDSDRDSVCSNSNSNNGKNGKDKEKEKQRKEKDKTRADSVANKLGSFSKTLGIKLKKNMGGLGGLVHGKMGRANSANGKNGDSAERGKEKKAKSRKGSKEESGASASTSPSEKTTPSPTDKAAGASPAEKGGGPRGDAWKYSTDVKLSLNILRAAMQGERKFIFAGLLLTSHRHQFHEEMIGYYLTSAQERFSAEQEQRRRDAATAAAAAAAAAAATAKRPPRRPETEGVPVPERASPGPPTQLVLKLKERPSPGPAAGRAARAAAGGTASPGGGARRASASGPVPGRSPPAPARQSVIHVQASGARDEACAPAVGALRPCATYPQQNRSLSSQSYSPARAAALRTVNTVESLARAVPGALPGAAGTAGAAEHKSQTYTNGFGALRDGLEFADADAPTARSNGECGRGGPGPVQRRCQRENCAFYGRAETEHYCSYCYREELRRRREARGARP
Outline: as §1

UniProt Q9P2H5 = molecular target: T3, UniProt Q9P2H5
T3 sequence (whole entry): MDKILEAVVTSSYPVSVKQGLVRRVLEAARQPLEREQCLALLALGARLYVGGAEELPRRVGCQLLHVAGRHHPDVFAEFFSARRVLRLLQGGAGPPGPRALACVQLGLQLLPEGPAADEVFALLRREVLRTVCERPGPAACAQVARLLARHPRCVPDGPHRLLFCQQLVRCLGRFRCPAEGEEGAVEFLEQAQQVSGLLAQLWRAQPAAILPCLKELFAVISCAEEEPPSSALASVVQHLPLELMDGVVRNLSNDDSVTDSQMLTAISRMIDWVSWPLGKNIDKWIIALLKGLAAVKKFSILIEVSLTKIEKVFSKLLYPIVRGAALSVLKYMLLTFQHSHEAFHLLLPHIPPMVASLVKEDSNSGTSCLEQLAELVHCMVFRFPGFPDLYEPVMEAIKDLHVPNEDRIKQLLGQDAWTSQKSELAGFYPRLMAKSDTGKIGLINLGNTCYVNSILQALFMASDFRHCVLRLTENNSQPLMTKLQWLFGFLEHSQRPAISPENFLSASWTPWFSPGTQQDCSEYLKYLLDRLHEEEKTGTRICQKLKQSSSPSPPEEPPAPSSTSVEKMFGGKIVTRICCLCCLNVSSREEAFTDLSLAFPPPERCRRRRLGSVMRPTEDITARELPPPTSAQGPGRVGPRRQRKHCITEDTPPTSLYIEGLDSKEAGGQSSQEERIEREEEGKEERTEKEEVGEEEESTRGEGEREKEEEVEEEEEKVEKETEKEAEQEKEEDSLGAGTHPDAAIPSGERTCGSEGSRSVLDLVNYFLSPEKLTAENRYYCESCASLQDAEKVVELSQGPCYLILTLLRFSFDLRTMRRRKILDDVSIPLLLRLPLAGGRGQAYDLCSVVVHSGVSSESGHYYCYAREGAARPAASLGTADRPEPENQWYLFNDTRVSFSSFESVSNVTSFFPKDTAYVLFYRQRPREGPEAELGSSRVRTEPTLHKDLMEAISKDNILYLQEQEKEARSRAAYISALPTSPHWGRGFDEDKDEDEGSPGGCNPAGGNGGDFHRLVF
Outline: as §1

UniProt Q9UGI0 = molecular target: T4, UniProt Q9UGI0
T4 sequence (whole entry): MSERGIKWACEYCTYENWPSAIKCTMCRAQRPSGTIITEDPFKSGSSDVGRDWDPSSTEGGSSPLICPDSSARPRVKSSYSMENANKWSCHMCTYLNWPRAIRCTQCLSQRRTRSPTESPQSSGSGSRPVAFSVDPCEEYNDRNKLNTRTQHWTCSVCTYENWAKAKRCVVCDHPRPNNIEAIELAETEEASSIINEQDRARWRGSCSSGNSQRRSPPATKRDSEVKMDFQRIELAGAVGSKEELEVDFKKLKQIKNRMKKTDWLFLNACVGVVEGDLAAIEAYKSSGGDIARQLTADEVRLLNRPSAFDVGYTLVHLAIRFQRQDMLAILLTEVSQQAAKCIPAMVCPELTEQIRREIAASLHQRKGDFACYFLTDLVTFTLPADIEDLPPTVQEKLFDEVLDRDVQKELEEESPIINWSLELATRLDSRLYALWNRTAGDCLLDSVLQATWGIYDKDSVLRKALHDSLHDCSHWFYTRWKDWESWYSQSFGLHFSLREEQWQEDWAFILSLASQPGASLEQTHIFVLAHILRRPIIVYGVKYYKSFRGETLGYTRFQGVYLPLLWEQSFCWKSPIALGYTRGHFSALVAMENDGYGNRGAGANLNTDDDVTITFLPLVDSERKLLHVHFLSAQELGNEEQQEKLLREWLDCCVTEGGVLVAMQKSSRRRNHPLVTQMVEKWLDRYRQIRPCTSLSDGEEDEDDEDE
Outline: as §1

YOD1 = molecular target: T5, YOD1 (UniProt Q5VVQ6)
T5 sequence (whole entry): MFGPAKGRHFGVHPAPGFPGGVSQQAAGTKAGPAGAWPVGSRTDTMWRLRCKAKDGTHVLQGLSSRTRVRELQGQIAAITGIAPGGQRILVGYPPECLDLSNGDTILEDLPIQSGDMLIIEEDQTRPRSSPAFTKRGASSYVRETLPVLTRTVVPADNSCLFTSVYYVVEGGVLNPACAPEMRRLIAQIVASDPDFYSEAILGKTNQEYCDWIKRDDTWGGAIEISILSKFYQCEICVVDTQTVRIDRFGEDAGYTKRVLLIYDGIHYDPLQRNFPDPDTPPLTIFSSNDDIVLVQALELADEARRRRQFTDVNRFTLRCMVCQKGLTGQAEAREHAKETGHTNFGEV
Outline: as §1

Measured: log2 ratio of Biotin-Ahx-Ub-VS probe labelling

Sequence of USP9X (Q93008 whole entry, the tested form may be a part): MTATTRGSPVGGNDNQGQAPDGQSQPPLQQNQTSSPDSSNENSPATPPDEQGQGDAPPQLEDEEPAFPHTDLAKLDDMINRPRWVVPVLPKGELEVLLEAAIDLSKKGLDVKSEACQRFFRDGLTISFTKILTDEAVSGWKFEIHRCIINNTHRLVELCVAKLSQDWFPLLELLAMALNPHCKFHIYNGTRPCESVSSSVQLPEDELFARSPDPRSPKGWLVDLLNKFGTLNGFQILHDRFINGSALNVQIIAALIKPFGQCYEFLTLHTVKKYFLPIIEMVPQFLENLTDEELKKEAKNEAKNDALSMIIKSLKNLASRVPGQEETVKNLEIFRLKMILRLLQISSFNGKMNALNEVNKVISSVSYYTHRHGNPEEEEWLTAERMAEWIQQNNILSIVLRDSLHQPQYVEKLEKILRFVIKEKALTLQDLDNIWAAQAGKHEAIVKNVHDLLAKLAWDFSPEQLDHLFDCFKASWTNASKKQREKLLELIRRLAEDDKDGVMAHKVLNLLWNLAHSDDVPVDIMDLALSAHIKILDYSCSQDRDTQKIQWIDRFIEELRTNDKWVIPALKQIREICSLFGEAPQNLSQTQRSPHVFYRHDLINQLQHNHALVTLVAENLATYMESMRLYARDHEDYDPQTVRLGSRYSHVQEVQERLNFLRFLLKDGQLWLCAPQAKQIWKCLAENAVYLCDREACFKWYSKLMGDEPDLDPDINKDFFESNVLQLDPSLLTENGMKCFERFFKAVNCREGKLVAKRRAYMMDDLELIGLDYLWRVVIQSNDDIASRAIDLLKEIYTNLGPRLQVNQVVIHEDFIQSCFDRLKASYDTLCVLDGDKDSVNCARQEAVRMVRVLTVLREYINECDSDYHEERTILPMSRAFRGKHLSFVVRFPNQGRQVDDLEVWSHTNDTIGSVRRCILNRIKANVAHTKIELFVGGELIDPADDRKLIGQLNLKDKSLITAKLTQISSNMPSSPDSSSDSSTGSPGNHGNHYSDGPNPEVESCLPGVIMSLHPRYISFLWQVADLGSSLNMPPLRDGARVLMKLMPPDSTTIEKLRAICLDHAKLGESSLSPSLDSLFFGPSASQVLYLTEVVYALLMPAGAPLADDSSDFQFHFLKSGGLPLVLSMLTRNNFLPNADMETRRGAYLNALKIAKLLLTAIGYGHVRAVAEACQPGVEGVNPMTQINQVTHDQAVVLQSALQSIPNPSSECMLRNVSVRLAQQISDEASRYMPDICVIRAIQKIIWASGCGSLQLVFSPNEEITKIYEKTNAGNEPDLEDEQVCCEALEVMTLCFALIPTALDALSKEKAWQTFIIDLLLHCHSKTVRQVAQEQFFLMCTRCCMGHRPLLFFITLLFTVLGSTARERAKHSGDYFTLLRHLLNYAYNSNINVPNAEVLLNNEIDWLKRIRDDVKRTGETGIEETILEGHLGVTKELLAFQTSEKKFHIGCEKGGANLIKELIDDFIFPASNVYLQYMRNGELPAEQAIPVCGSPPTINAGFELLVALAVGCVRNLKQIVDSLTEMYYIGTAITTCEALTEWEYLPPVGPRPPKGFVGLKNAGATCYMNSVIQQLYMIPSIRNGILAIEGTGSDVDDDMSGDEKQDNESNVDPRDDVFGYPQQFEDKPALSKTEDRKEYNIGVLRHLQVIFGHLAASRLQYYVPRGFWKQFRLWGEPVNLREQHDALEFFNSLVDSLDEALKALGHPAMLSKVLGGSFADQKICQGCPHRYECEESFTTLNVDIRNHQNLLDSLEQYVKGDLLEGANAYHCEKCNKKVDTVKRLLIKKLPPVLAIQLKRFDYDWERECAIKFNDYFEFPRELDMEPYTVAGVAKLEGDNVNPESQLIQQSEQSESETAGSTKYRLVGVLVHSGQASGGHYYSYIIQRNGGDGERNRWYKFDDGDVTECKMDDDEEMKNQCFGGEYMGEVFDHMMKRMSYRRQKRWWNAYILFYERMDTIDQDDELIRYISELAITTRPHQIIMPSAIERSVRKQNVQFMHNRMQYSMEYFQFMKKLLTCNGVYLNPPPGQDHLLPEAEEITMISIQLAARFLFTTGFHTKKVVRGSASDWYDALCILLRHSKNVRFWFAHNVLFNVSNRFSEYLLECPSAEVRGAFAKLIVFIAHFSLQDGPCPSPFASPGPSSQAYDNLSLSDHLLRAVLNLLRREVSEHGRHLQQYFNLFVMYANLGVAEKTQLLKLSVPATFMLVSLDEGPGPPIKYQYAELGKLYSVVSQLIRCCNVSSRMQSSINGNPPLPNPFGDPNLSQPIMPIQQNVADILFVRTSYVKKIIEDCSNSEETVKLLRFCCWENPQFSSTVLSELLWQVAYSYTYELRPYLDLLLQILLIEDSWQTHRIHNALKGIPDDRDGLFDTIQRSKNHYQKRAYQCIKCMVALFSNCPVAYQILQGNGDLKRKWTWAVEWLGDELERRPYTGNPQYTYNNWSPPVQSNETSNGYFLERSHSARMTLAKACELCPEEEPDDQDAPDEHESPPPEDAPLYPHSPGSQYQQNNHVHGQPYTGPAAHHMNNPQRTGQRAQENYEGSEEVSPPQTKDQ

O=C(CCl)N1CCCC2CCCCC21 (centres undefined)
inactive: USP9X -0.183 | UniProt O00487 -0.107 | UniProt O00507 -0.0343 | UniProt P51784 0.035 | UniProt Q5T2D3 -0.0557 | UniProt Q8TE49 -0.126 | UniProt Q9P2H5 -0.193 | UniProt Q9UGI0 -0.134 | YOD1 0.0864

From the supplement of paper PMC11732987, “Enantioselective OTUD7B fragment discovery through chemoproteomics screening and high-throughput optimisation” (Communications Chemistry, 2025)
